We go through 16 compounds from PubChem BioAssay.

Assay [1] is described as follows: binders of probe aFSTL3 on microarray, primary screen, stem cell growth factor project, biochemical, small-molecule microarray, fluorescence 635/667 (AID 1064).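 Further: measures binding of the biotinylated anti-FSTL3 antibody to printed compounds.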 Conditions: higher = more signal; small-molecule microarray, probe aFSTL3, fluorescence unless noted.
A short description of assay [2]: binders from COS7 lysate, DM2A8 probe, primary screen, torsin A project, cell lysate, small-molecule microarray, fluorescence 635/667 (AID 1065). The following applies: higher = more signal; small-molecule microarray, COS7 cell lysate, probe DM2A8, fluorescence, COS7 lysate expressing mutant human TOR1A unless noted.
The nature of assay [3]: binders of probe aFGF2 on microarray, primary screen, stem cell growth factor project, biochemical, small-molecule microarray, fluorescence 635/667 (AID 1067).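 Further: measures binding of biotinylated aFGF2 protein to printed compounds on slides; z-score merges feature fluorescence and signal-to-noise across triplicate slides.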 The following applies: higher = more signal; small-molecule microarray, probe aFGF2, fluorescence unless noted.
Assay [4] in a line: binders of probe aFGF10 on microarray, primary screen, stem cell growth factor project, biochemical, small-molecule microarray, fluorescence 635/667 (AID 1071).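 Further: score merges 667 nm spot intensity and signal to noise from triplicate slides.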 The following applies: higher = more signal; small-molecule microarray, probe aFGF10, fluorescence unless noted.
Assay [5] concerns the target Neurogenic locus notch homolog protein 2 (Homo sapiens) (UniProt Q04721). The assay is described as follows: Notch2 binders on small-molecule microarrays, primary screen, biochemical, small-molecule microarray, 635 nm fluorescence, stem cell growth factors (AID 1073). The following applies: Notch2 binding, higher = more signal.
Assay [6] addresses Pro-neuregulin-1, membrane-bound isoform (Homo sapiens) (UniProt Q02297). The experiment in a line: NRG1 binders on small-molecule microarrays, primary screen, psychiatric disease protein project, biochemical, small-molecule microarray, fluorescence 635/667 (AID 1075).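 Further: score combines 667 nm spot fluorescence with signal to noise.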 Conditions: NRG1 binding, 635 nm fluorescence, higher = more signal.
Assay [7] deals with Neuregulin-1 EGF-like domain. The experiment in a line: binders of neuregulin-1 EGF-like domain, primary screen, biochemical, small-molecule microarray, 635 nm fluorescence (AID 1081).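 Further: binding of the protein to compounds printed on small-molecule microarray slides.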 Conditions: small-molecule microarray binding, higher = more signal.
The nature of assay [8]: FRG1 promoter luciferase signal modulators, primary screen, FRG1 inhibition for FSHD, cell-based, C2C12 myotubes, firefly/Renilla luciferase, luminescence (AID 1084). Conditions: higher = more signal, called active from +8 up or from −8 down unless noted.
Assay [9] in a line: binders of probe aFST on microarray, primary screen, stem cell growth factor project, biochemical, small-molecule microarray, fluorescence 635/667 (AID 1086).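 Further: score merges 667 nm fluorescence with signal-to-noise of each printed compound spot.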 The following applies: higher = more signal.
A short description of assay [10]: binders of probe aHhip on microarray, primary screen, stem cell growth factor project, biochemical, small-molecule microarray, fluorescence 635/667 (AID 1087).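 Further: score merges spot fluorescence at 667nm with spot signal to noise ratio.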 The following applies: higher = more signal.

“And” between values parts separate entries of the source, which are not always exact repeats. Equal values may be shown once. The source made the active and inactive calls.

Chain of Neurogenic locus notch homolog protein 2 (Homo sapiens) (Q04721 whole entry, looked up, canonical isoform): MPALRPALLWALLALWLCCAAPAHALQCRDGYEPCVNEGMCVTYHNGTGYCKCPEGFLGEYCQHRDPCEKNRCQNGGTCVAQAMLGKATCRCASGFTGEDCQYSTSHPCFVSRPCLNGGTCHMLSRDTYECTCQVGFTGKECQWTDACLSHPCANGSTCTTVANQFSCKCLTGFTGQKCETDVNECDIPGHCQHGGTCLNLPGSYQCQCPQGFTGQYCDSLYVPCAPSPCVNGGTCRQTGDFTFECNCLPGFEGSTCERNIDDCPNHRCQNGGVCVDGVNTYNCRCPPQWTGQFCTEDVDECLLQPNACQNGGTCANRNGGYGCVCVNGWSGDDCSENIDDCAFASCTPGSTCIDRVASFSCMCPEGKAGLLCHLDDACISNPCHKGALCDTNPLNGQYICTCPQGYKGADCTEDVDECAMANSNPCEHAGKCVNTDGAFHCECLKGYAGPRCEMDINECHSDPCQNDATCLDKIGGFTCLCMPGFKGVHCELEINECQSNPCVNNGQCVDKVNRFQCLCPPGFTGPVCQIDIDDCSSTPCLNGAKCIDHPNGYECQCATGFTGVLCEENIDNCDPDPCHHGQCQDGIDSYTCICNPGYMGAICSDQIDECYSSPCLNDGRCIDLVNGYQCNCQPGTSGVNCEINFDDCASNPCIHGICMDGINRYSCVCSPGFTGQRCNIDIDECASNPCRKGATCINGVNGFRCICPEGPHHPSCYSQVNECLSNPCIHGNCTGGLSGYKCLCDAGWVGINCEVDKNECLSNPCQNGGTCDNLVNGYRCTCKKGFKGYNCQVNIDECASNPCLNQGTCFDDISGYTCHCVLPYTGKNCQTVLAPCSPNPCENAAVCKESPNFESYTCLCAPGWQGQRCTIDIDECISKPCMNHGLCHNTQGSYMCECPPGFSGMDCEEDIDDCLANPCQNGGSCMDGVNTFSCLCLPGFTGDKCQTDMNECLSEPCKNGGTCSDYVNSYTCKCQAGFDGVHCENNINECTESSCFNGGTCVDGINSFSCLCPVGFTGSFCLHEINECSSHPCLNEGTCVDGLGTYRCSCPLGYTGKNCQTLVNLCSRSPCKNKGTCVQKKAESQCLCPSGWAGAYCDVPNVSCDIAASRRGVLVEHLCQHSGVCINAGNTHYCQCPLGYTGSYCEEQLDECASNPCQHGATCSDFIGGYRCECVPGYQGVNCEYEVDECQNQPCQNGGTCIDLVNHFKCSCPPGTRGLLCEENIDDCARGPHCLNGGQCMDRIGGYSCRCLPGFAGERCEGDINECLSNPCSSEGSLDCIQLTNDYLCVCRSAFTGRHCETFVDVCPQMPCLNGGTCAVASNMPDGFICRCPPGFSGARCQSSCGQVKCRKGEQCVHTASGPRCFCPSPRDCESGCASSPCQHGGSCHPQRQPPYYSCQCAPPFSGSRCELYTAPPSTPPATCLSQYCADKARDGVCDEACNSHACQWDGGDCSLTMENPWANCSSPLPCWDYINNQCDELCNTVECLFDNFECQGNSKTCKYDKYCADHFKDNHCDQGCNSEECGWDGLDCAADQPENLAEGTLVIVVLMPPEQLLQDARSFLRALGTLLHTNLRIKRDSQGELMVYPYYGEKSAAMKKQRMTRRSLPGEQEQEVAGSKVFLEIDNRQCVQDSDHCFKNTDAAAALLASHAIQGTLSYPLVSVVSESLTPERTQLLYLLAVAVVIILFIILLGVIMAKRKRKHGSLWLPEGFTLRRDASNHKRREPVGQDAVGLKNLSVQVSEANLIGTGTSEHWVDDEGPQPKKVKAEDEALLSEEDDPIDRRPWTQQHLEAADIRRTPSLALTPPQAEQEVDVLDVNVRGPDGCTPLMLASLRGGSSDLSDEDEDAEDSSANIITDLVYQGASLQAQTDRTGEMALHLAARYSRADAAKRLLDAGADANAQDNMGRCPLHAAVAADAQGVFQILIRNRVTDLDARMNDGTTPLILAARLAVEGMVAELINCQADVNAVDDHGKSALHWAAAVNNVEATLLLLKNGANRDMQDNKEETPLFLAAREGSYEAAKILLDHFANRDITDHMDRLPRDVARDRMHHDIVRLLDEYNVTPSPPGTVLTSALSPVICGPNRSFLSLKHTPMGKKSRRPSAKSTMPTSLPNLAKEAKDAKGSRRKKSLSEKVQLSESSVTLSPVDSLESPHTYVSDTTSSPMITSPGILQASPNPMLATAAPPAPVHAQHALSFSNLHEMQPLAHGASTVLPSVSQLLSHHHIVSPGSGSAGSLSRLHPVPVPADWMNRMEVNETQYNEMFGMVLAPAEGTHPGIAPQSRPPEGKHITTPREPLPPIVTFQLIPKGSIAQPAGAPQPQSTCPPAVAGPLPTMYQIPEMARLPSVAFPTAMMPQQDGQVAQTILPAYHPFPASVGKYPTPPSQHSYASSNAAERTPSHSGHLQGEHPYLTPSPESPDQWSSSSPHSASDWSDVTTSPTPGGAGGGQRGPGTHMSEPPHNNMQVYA
Chain of Pro-neuregulin-1, membrane-bound isoform (Homo sapiens) (Q02297 whole entry, looked up, the tested form may be a part, canonical isoform): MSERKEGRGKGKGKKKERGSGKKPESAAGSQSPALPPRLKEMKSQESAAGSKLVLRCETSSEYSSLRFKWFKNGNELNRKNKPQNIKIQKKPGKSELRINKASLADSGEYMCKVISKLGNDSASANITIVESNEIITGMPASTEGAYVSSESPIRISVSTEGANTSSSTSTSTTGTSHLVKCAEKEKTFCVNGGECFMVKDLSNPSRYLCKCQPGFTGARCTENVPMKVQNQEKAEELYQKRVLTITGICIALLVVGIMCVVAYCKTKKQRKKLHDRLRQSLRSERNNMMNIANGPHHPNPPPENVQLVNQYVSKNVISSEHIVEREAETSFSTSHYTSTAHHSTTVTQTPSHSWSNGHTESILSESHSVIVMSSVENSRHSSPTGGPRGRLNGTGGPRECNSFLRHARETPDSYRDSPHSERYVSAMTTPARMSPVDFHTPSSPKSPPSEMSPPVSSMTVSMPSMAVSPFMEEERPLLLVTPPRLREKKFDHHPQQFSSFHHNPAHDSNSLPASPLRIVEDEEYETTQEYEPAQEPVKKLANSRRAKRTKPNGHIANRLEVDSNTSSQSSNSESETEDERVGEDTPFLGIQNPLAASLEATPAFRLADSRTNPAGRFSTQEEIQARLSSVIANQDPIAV

Regarding `CN1CCc2nc(CO)c(CO)cc2C1`, the composite z-score in [1] was -0.304; in assay [2], 0.267; in assay [3], -0.0982; in [4] it was 0.401; in assay [5], 0.528; in assay [6], 0.0016. In addition, the composite z-score in assay [7] amounted to 0.611; in assay [9], 0.242; in assay [10], 0.0881. For the same compound, in assay [8], the z-score is 0.294 (inactive).
As for `COC(=O)C1(C)C=C2C(=C(C)C(=O)C2C)CN1` (stereo not given), the composite z-score in assay [1] was 1.28; in assay [2], -0.297; in assay [3], -0.0627; in [4] it was -0.195; in assay [5], -0.483; in assay [6], 0.367. Besides, the values for the composite z-score in assay [7], in [9] and in [10] were 1.55, 0.706 and 0.107, respectively. Also, the z-score in assay [8] is 3.71 (inactive).
Take `CCCC[C@@H]1C[C@H]1[C@@H](NP(=O)(c1ccccc1)c1ccccc1)c1ccc(Cl)cc1`: the composite z-score in assay [1] was 1.68; in assay [2] it was -1.94; in assay [3] it was -0.129; in assay [4] it was -0.0013; in assay [5] it was -0.438; in assay [6], 0.291. For the same compound, the composite z-score in [7] is 0.142; in assay [9] it was -0.22; in assay [10] it was -0.0994. For the same compound, the z-score in [8] is 0.695 (inactive).
For `CC1N(P(=O)(c2ccccc2)c2ccccc2)CC(O)(c2ccccc2)CC12CC2` (stereo not given), the composite z-score was 0.401 and 0.0381 in [1]; -1.21 and -0.157 in assay [2]; 0.0161 and 0.221 in assay [3]; 0.309 and 0.352 in assay [4]; 0.621 and 1.54 in [5]; 2 and 1.82 in assay [6]. In addition, the composite z-score in [7] is 1.41 and 0.526; in assay [9], -0.0551 and 1.02; in [10] it was 0.238 and 0.535. In addition, in assay [8], the z-score was 2.45 (inactive) and -0.78 (inactive).
Turning to `CCCc1cc2c(n1Cc1cccc(Cl)c1)C(C)C1CN(C(=O)c3ccccc3)C(C)(C(=O)OC)C21` (stereo not given), the composite z-score is 1.04 in assay [1]; 0.49 in [2]; 0.169 in assay [3]; 0.241 in [4]; 1.51 in assay [5]; 1.92 in assay [6]. In addition, the results for the composite z-score in [7], in assay [9] and in assay [10] were 1.11, 0.578 and 0.192, respectively. In addition, the z-score in assay [8] is 0.703 (inactive).
For the compound `COc1cc2c(cc1O)C(C)N(C)CC2` (stereo not given), the composite z-score in assay [1] was 0.661; in [2] it was -0.144; in [3], -0.0345; in assay [4], -0.021; in assay [5], 0.358; in assay [6], -0.0581. The composite z-score in [7] was 1.14; in assay [9], -0.0662; in [10], 0.176. The z-score in assay [8] is -1.13 (inactive).
On to `OCc1ccc(C2=CC(c3cccs3)N(Cc3cccc(OC(F)(F)F)c3)CC2)cc1` (stereo not given), for which the composite z-score was -0.0593 in [1]; 0.466 in assay [2]; -0.0996 in assay [3]; -0.242 in assay [4]; -0.515 in assay [5]; 0.764 in assay [6]. For the same compound, the results for the composite z-score in assay [7], in assay [9] and in assay [10] were 0.536, -0.0002 and 0.0908, respectively. In [8], the z-score is -0.39 (inactive).
Regarding `COC(=O)NCC=Cc1nc(CCC=CC(=O)O[C@H]2CC3CC(=O)O[C@@H](C=CCC(C)C)C[C@@H]4CC[C@H](C)[C@@H](C[C@@H](OC)C[C@H](C2)O3)O4)co1`, the composite z-score in assay [1] is -0.117; in assay [2], -0.381; in [3], -0.114; in assay [4] it was -0.328; in assay [5] it was -0.896; in assay [6], -0.657. The figures for the composite z-score in assay [7], in assay [9] and in assay [10] were -0.905, -0.15 and -0.12, respectively. The z-score in [8] was 0.524 (inactive).
Consider `COC(=O)[C@H]1[C@@H](O)[C@@]2(O)c3c(OC)cc(OC)cc3O[C@@]2(c2ccc(OC)cc2)[C@@H]1c1ccccc1`, for which the composite z-score in assay [1] was -0.327; in assay [2] it was 0.287; in [3], -0.0894; in [4], 0.52; in [5], 0.514; in assay [6], 0.167. Besides, the figures for the composite z-score in [7], in assay [9] and in assay [10] were 0.357, 0.0836 and -0.152, respectively. Further, the z-score in [8] was 0.128 (inactive).
`COC(=O)[C@@]1(Cc2ccccc2)[C@H]2c3cc(C(=O)N(C)C)[nH]c3C[C@H]2CN1C(=O)c1ccccc1`: the composite z-score was 0.469 in assay [1]; -0.365 in assay [2]; -0.0063 in [3]; -0.12 in assay [4]; 0.335 in assay [5]; 1.03 in assay [6]. In addition, the values for the composite z-score in assay [7], in assay [9] and in assay [10] were 0.954, -0.0765 and 0.0176, respectively. For the same compound, the z-score in assay [8] was 1.82 (inactive).
With `CN1CCC(c2ccc(CO)cc2)=CC1c1cccs1` (stereo not given), the composite z-score in [1] is -0.182; in assay [2] it was -0.191; in assay [3] it was -0.128; in [4], -0.53; in assay [5] it was -0.131; in [6], 0.0188. Moreover, the composite z-score in [7] is 1.04; in [9], 0.13; in assay [10], -0.134. Further, the z-score in assay [8] is 1.68 (inactive).
Take `COc1cc2c(cc1O)C=[N+](C)CC2`: the composite z-score was -0.0131 in assay [1]; -0.532 in assay [2]; -0.172 in assay [3]; -0.17 in assay [4]; -0.718 in assay [5]; -0.835 in assay [6]. In addition, the figures for the composite z-score in assay [7], in [9] and in [10] were -0.286, 0.169 and -0.639, respectively. Besides, the z-score in assay [8] was -1.13 (inactive).
Take `COC(=O)[C@@]1(Cc2ccc(F)cc2)[C@H]2c3cc(C(=O)N(C)C)[nH]c3C[C@H]2CN1C(=O)c1ccccc1`: the composite z-score is 0.0665 [setting not given] in assay [1]; -0.441 [setting not given] in assay [2]; -0.162 [setting not given] in [3]; 0.203 [setting not given] in assay [4]; 1.35 in assay [5]; 0.986 in assay [6]. The values for the composite z-score in assay [7], in assay [9] and in assay [10] were 1.06, 0.656 and -0.236, respectively. Besides, the z-score in assay [8] was 0.832 [setting not given] (inactive).
Turning to `CCCc1cc2c(n1Cc1ccco1)C(C)C1CN(C(=O)c3ccccc3)C(C)(C(=O)OC)C21` (stereo not given), the composite z-score in assay [1] worked out at 1.03; in assay [2], 1.05; in assay [3], 0.13; in assay [4] it was 0.657; in [5] it was 1.66; in assay [6], 1.35. For the same compound, the composite z-score is 1.09 in [7], 0.802 in [9] and 1.05 in assay [10]. In addition, the z-score in [8] was 0.301 (inactive).
For `C=C(CC1(CNP(=O)(c2ccccc2)c2ccccc2)CC1)c1ccccc1`, the composite z-score in [1] was 0.019; in [2] it was -0.115; in assay [3] it was 0.179; in assay [4], 0.33; in assay [5], 0.777; in assay [6], 1.69. Moreover, the composite z-score in assay [7] was 0.525; in [9] it was 0.622; in assay [10] it was -0.0618. In assay [8], the z-score was -3.35 (inactive).
Consider `C[C@@H]1Cc2c(cnc3c2CN(C)CC3)CO1`, for which the composite z-score is -0.0578 in [1]; 0.442 in [2]; -0.105 in assay [3]; 0.0502 in assay [4]; -0.163 in assay [5]; -0.93 in [6]. In addition, the figures for the composite z-score in assay [7], in [9] and in [10] were -0.206, 0.0686 and 0.312, respectively. In addition, the z-score in [8] was -0.989 (inactive).
